We go through 113 compounds from PubChem BioAssay AID488969 (Vanderbilt High Throughput Screening Facility, 2010).

In all, about 110,000 compounds were measured (“z-score”: median about -0.1, highest 2% from about 2 on). The sample as a whole holds a higher share of the highest values than the screen did. Activity calls are given as the source filed them.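 Rule for the calls: active = z-score in the third read window above 3 or below -3; inactive = the rest.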

Metabotropic glutamate receptor 8 (Rattus norvegicus), sequence (P70579 whole entry, looked up): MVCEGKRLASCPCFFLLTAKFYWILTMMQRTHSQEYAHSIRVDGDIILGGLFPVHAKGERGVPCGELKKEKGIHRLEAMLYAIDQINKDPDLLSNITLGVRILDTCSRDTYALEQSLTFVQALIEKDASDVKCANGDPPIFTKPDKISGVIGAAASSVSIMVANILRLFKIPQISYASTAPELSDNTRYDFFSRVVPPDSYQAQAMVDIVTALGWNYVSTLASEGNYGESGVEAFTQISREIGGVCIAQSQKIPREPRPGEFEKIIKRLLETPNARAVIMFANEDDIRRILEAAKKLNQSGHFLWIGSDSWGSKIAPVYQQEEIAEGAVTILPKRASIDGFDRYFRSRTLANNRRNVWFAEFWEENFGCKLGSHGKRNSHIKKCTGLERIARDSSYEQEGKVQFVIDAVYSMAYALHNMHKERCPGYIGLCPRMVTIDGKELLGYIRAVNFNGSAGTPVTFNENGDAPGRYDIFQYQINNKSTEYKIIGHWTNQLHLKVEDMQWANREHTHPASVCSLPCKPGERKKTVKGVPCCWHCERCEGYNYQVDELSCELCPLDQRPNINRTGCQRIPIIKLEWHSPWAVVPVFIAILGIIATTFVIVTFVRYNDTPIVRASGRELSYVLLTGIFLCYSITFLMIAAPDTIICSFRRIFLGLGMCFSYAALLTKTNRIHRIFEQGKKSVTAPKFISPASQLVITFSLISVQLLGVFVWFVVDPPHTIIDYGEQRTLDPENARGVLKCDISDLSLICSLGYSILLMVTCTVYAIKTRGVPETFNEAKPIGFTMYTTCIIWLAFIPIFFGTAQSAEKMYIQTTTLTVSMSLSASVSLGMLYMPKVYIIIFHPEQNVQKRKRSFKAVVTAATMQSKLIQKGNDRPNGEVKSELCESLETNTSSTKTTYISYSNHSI

The test concerns the target Metabotropic glutamate receptor 8 (Rattus norvegicus) (UniProt P70579). In words: rat mGluR8 modulators via GIRK flux, primary screen, cell-based, thallium flux, HTS (AID 488969). Conditions: HEK293 rat mGluR8, GIRK (G protein-gated inwardly rectifying potassium channel) thallium flux, FluoZin2; at 10 µM; stronger effect = higher value; submaximal glutamate (EC20) added with thallium.
Compound `CCOc1ccc(C2=C(C=Nc3c(C)n(C)n(-c4ccccc4)c3=O)C(c3ccc(F)cc3)c3ccccc3O2)cc1` (stereo not drawn) gave a z-score of 1.53.

Compound `Fc1ccc(-c2nnc3ccc(N4CCc5ccccc5C4)nn23)cc1` came in with a z-score of 2.89.

The compound `CC(=O)Nc1ccccc1C(=O)N1CCc2ccccc21` yielded a z-score of 1.03.

Compound `O=c1c2ccccc2[nH]c(=S)n1CCC1=CCCCC1` returned a z-score of 0.577.

The compound `O=C(Oc1cccc2c(OC(=O)N3CCCC3)cccc12)N1CCCC1` came in with a z-score of -0.117.

`CC(C)C(=O)NC(Nc1ccccc1F)C(Cl)(Cl)Cl` (stereo not drawn): the z-score is -0.185.

With `CN1CCN(C(=S)NC(=O)/C=C/c2ccccc2)CC1`, the z-score was 0.401.

Regarding `Cn1c2ccccc2c2c(C(=O)N3CCN(C(=O)c4ccco4)CC3)cn(C3CCCCC3)c(=O)c21`, the z-score was found to be -0.126.

In the case of `Cc1cc2c(cc1C)NC(=O)CC(C(F)(F)C(F)(F)C(F)(F)F)=N2`, the z-score is -0.139.

The compound `COC(=O)C(O)(CC(=O)Nc1ccc(OC(F)(F)F)cc1)C(F)(F)F` (stereo not drawn) displayed a z-score of -0.408.

Take `Cc1ccccc1NC(=O)CSc1nc(COc2ccccc2)nc2ccccc12`: the z-score is 0.264.

`CSc1nnc(CNC(=O)C23CC4CC(CC(C4)C2)C3)n1Cc1ccccc1` yielded a z-score of -0.331.

`COc1cc(Cl)cc2c1Sc1ccccc1/C2=C/CCN(C)C`: the z-score is 3.63 (active).

On to `CN(C)S(=O)(=O)c1cccc(NC(=O)Cn2cnc3ccccc3c2=O)c1`, for which the z-score was 0.0344.

`O=C(Nc1ccc(N2CCCC2)c(Cl)c1)c1ccc2c(c1)OCCO2`: the z-score was determined as 2.58.

`Cc1cc(C)nc(N2CCCC(C(=O)NCCC3=CCCCC3)C2)n1` (stereo not drawn) displayed a z-score of 0.000737.

With `CN(C)c1cccc(N=C2C=C(N3CCOCC3)CC(C)(C)C2)c1`, the z-score is 2.3.

`CSc1nc2cc(Cl)ccc2s1` registered a z-score of -0.233.

`COc1ccc(-c2nsc(SCC(=O)Nc3ccc4c(c3)OCO4)n2)cc1`: the z-score is -0.142.

Compound `CCC(c1nnnn1C(C)(C)C)N1CCN(C2CCCC2)CC1` (stereo not drawn) gave a z-score of 0.224.

Compound `CCOc1cc(CNCCSc2nnnn2C)cc(Br)c1OCc1ccccc1F` yielded a z-score of 0.196.

`CCOc1ccc(C(C)=O)cc1N1C(=O)C2C(C1=O)C1C=CC2C12CC2` (stereo not drawn): the z-score was 4.92 (active).

With `N#Cc1c(N)nc(SCc2ccccc2)c(C#N)c1-c1ccco1`, the z-score was 11.4 (active).

On to `COc1ccc(N=c2oc3cc(O)ccc3cc2C(=O)NCC2CCCO2)c(OC)c1` (stereo not drawn), for which the z-score was -0.403.

Consider `O=C1C2C3C=CC(C3)C2C(=O)N1Cc1ccc(CN2C(=O)C3C4C=CC(C4)C3C2=O)cc1` (stereo not drawn), for which the z-score was -0.294.

`O=C(c1cccs1)N(C(=O)c1cccs1)c1ccc(Br)cn1`: the z-score worked out at 2.26.

On to `CCCCCN(C(=O)CN(C)Cc1ccc(OC)cc1OC)c1c(N)n(CCCC)c(=O)[nH]c1=O`, for which the z-score amounted to 0.0701.

`O=C(Cn1c(SCc2ccccc2)nc2ccccc21)N1CCOCC1` had a z-score of -0.096.

Compound `c1ccc(-c2nnc(-c3ccccc3)c(-c3c[nH]c4ccccc34)n2)cc1` returned a z-score of 0.446.

`CC1=NN(C(N)=S)C(=O)C1N=Nc1c(C)cc(C)cc1C` (stereo not drawn): the z-score was found to be 0.119.

Turning to `CCCOc1ccccc1N/C(=N/c1nc(C)cc(C)n1)NC(=O)COc1ccc(OC)cc1`, the z-score is 0.266.

With `Cc1cc(C)n(-c2ccc(C(=O)OCC(=O)Nc3ccc(Cl)c(S(=O)(=O)N(C)C)c3)cc2)n1`, the z-score is 15.5 (active).

Consider `O=C(NC1(C(F)(F)F)NC(=O)N(C2CCCC2)C1=O)C1CC1` (stereo not drawn), for which the z-score was determined as -0.129.

On to `CC(=O)c1cn(CC(=O)NCc2cccnc2)c2ccccc12`, for which the z-score is 0.276.

As for `COc1cc(CNc2ccc(N3CCCC3)cc2)ccc1OCc1ccccc1F`, the z-score was -0.289.

On to `Cc1ccc(CNC(=O)C2C3C=CC4(CN(Cc5cccnc5)C(=O)C24)O3)cc1` (stereo not drawn), for which the z-score came to -0.0986.

On to `CC1CC(C)CN(CCCNC(=O)CCNC(=O)Cn2ccc3ccccc3c2=O)C1` (stereo not drawn), for which the z-score came out at -1.48.

In the case of `CC(C)c1nc2ccccn2c1NC1CCCCC1`, the z-score is 0.45.

Take `COCCSc1ccccc1C(=O)Nc1ccncc1`: the z-score is 0.236.

`CN1CCc2nc(SCc3ccc(Cl)cc3)c(C#N)c(-c3cccs3)c2C1` returned a z-score of 0.101.

Compound `O=C(Nc1nnc(-c2ccco2)o1)c1cccc2ccccc12` yielded a z-score of 0.259.

Consider `CCN(CC)CCCNC(=O)c1cc(-c2ccc(O)cc2)on1`, for which the z-score worked out at 0.686.

The compound `Cc1cc(NC(=O)CSc2nc(C(C)C)nc3sc4c(c23)CCCC4)no1` gave a z-score of -0.493.

`Cn1sc(NC(=O)c2ccc(Cl)cc2)nc1=O`: the z-score stood at 0.266.

For `COc1ccc(CC(=O)N(c2ccccc2)c2nc(C)cs2)cc1`, the z-score worked out at -0.721.

In turn, `O=C(Nc1ccc(Cl)cc1)N1CCCN(Cc2ccc(F)cc2)C1` came in with a z-score of 2.53.

As to `Cc1ccc2c(c1)C1CCCC3C1N2CC(=O)N3Cc1ccccc1` (stereo not drawn), the z-score is -0.338.

For `COc1ccc(C(=O)Nc2ccc(S(=O)(=O)NCc3ccco3)cc2)cc1OC`, the z-score was 3.13 (active).

Turning to `CN(C)Cc1ccccc1C1(O)c2ccccc2CSc2ccccc21` (stereo not drawn), the z-score is -0.164.

Consider `O=[N+]([O-])c1cccc(C(=Nc2ccc(Cl)cc2)NO)c1`, for which the z-score is -0.259.

For `COc1cc(C#CC#CCN2CCCCC2)ccc1O`, the z-score came out at 2.82.

On to `O=C(CN1CCOCC1)Nc1ccccc1C(=O)O`, for which the z-score was -0.257.

Regarding `N#CCN1C(=S)N=C(Nc2cccc(Cl)c2)C12CCCCC2`, the z-score worked out at 2.57.

For `CC(C)n1c(NCCc2ccccc2)nc2c1c(=O)n(C)c(=O)n2C`, the z-score worked out at 2.39.

For the compound `OCCNc1ncnc2c1ncn2Cc1ccccc1`, the z-score is -0.662.

As for `O=C1c2cccc3cccc(c23)C(=O)N1c1ccc2ncccc2c1`, the z-score is -0.261.

`S=C1NC(c2ccccc2)N2C(=S)NC(c3ccccc3)N12` (stereo not drawn) had a z-score of -1.08.

As to `CCOc1cc(-c2nc(-c3cc(OC)c(OC)c(OC)c3)no2)cc(OCC)c1OCC`, the z-score is 0.87.

Take `Cc1ccc2c(Cl)cc(Cl)c(OCC(=O)Nc3ccc(C)c(S(=O)(=O)N(C)C)c3)c2n1`: the z-score amounted to 2.31.

`COC(=O)c1ccc(C2C(Oc3ccc(OC)cc3)C(=O)N2CCc2ccc(OC)c(OC)c2)cc1` (stereo not drawn): the z-score was -0.234.

Consider `CCOC(=O)c1sc2nc(CSc3nc4ccccc4n3CC)[nH]c(=O)c2c1C`, for which the z-score turned out to be 2.68.

On to `O=C1CCCCC(=O)c2ccccc2N1`, for which the z-score amounted to 2.21.

Turning to `COc1ccc(C(=O)c2c(C)c3cc(C)ccc3n2CC(O)CN2CCOCC2)cc1` (stereo not drawn), the z-score is -0.197.

With `CCN1CCCC1CNC(=O)C(=O)Nc1cccc(OC)c1` (stereo not drawn), the z-score was determined as 2.04.

For `CCN(CC)CCCn1c(C)cc2c(c1=O)C(c1ccc(OC)c(OC)c1OC)C(C#N)=C(N)O2` (stereo not drawn), the z-score was -0.47.

`O=C(NNS(=O)(=O)c1cc(Cl)cc(Cl)c1)c1sccc1-n1cccc1` had a z-score of 1.93.

`O=C(Nc1ccc(Cn2cccn2)cc1)c1ccc(COc2ccccc2Br)cc1` gave a z-score of -0.0941.

For the compound `COc1cccc(-c2cc(C(=O)N3CCN(Cc4ccccc4)CC3)no2)c1`, the z-score is 0.395.

`CCN(CC)C(=O)n1nc(C)c(CN2C(=O)c3ccccc3C2=O)c1C` came in with a z-score of -0.151.

The compound `COCCCn1c(SCc2nnc(-c3ccccc3)o2)nc2sc3c(c2c1=O)CCC3` gave a z-score of -0.256.

`COc1ccc2nc(SCC(=O)NC3CCCc4ccccc43)[nH]c2c1` (stereo not drawn) came in with a z-score of 0.0427.

`CCOC(CNC(=O)CCc1c(C)nc2nc(C)nn2c1C)OCC` yielded a z-score of -0.308.

Regarding `CC(C)N(CCNC(=O)C1CCN(S(=O)(=O)N2CCOCC2)CC1)Cc1ccccc1`, the z-score was 0.267.

For `O=C(Cc1csc(-c2ccccc2)n1)NCc1ccc(F)cc1`, the z-score is -0.252.

In the case of `Cc1ccc(-n2c(Cc3cccn3C)nnc2SCC(=O)N2CCN(c3ccccc3)CC2)cc1`, the z-score came to -0.835.

`CCC1CCCCN1C(=O)CSc1nnc(-c2ccc(Cl)cc2)o1` (stereo not drawn) came in with a z-score of -0.41.

Take `O=C(NCC(=O)N(CC1CCCO1)C(C(=O)NC1CCCCC1)c1ccc(F)cc1)c1ccco1` (stereo not drawn): the z-score amounted to 0.579.

In the case of `O=C(CSC1=Nc2ccccc2C2=NC(CC(=O)NCc3ccco3)C(=O)N12)NCC1CCCO1` (stereo not drawn), the z-score was -0.919.

`O=S(=O)(NCCc1csc(-c2cccnc2)n1)c1ccc2c(c1)OCCO2` showed a z-score of -0.0667.

As for `Cc1ccc(/C=C/C(=O)c2ccccc(=O)c2O)cc1C`, the z-score was 5.65 (active).

Consider `CCOC(=O)Cc1csc(NC(=S)NC(=O)C(C)(C)C)n1`, for which the z-score is 1.73.

As to `C=CCN(CC=C)C(=S)NCCc1ccc(OC)c(OC)c1`, the z-score is -0.0119.

`c1ccc(-c2ccc(-c3cnc4n3CCCCC4)cc2)cc1` yielded a z-score of 0.704.

In turn, `FC(F)Sc1ccc(-n2cc(-c3ccccc3)[n+]3c2CCC3)cc1` returned a z-score of -0.0431.

The compound `NC(=S)N=Nc1c(O)n(Cc2ccccc2)c2ccccc12` displayed a z-score of 0.17.

As for `Cc1ccc2nc(NC(=O)CSc3nc4ccccc4o3)sc2c1`, the z-score is 0.182.

`Cn1c(-c2sc3cc(C(F)(F)F)cnc3c2-c2ccccc2)n[nH]c1=S` registered a z-score of 1.26.

Consider `O=C(Cn1cc(C(F)(F)F)cc(Cl)c1=O)NCCc1ccccc1`, for which the z-score was -0.155.

As for `CCCCOC(=O)Nc1ccc(S(=O)(=O)Nc2ccc([N+](=O)[O-])cc2)cc1`, the z-score was 0.51.

`CCOC(=O)c1cc(NC(=O)COc2ccc([N+](=O)[O-])cc2)cc(C(=O)OCC)c1`: the z-score is -0.0752.

In turn, `Cc1ccc(CNC(=O)C(Cc2ccccc2)NS(=O)(=O)c2cccs2)cc1` (stereo not drawn) returned a z-score of -0.105.

As for `C=CCn1c(SCC(=O)NCc2ccco2)nc2sc(C)c(C)c2c1=O`, the z-score was -0.948.

`O=C(Nc1ccccc1)Nc1ccccn1` returned a z-score of 0.139.

In turn, `O=C(Nc1nc2ccc(S(=O)(=O)N3CCCCC3)cc2s1)C1CCCO1` (stereo not drawn) came in with a z-score of -0.0835.

With `CCN(CC)C(=S)SCC(=O)Nc1nc(-c2ccccc2)c(-c2ccccc2)o1`, the z-score worked out at -0.0668.

Compound `O=C(NC(=S)NCCN1CCOCC1)c1ccc(F)cc1` showed a z-score of -0.084.

For the compound `CC(=O)N1CCN(c2ccc(NCc3ccc(F)cc3)cc2)CC1`, the z-score was 0.0515.

`CCOc1ccc(/C=N/NC(=O)c2ccccc2NC(=O)c2ccc(OC)cc2)cc1` showed a z-score of -0.0531.

`NC(=S)N/N=C/c1ccc(-c2cc(Cl)cc(Cl)c2)o1` had a z-score of 0.987.

For `O=C(NC1CCCCCC1)C1C2C=CC3(CN(Cc4cccnc4)C(=O)C13)O2` (stereo not drawn), the z-score was found to be 0.211.

In turn, `CCOc1ccc(CC(=O)Nc2c(C(N)=O)oc3ccc(Br)cc23)cc1OCC` came in with a z-score of -0.0702.

On to `CCC(=O)N1N=C(c2c(-c3ccccc3)c3cc(Cl)ccc3[nH]c2=O)CC1c1ccco1` (stereo not drawn), for which the z-score is -0.155.

As for `CCn1c(=N)n(CC(O)COc2cccc(C)c2)c2ccccc21` (stereo not drawn), the z-score is 0.778.

In the case of `COc1cccc(NC(=O)CCSc2ccc3ccccc3n2)c1`, the z-score is -0.0656.

Compound `CCC1(C)CC(c2csc(N)n2)CCO1` (stereo not drawn) displayed a z-score of 2.98.

In turn, `CCn1c(-c2csc3c2CCC(C)C3)n[nH]c1=S` (stereo not drawn) showed a z-score of 1.49.

Turning to `O=C(Nc1ccc(Cl)cc1)C1CCC(=O)N1Cc1ccccc1Cl` (stereo not drawn), the z-score was found to be 0.406.

In turn, `O=C(COC(=O)CCC1CCCC1)Nc1nc2c(F)c(F)c(F)cc2s1` came in with a z-score of 2.48.

Consider `COc1ccc(Cn2nnnc2C(c2ccccc2Cl)N2CCN(C3CCCC3)CC2)cc1` (stereo not drawn), for which the z-score is 1.79.

In turn, `CC(=O)NNC(=O)CC(=O)Nc1nc(C23CC4CC(CC(C4)C2)C3)cs1` gave a z-score of -0.221.

On to `CN1CCC(N(C)C(=S)Nc2ccc(SC(F)F)cc2)CC1`, for which the z-score was -0.0288.

`Cc1ccc(NC(=O)CSCC#N)cc1Cl`: the z-score was -0.0832.

The compound `CCCCc1c(O)nc2sccn2c1=O` registered a z-score of -0.251.
